Measurements taken from ChEMBL document CHEMBL4513216, “Probing the Open Global Health Chemical Diversity Library for Multistage-Active Starting Points for Next-Generation Antimalarials” (ACS Infect Dis, 2020).
Hit rate of the full screen: of about 69,000 compounds, about 8,600 (12%) showed an effect of 50% or more. The list comes from a sample in which strong results are over-represented; it also holds similar structures and randomly drawn compounds.

Each compound was assayed on Plasmodium berghei (assay: Screen against P. berghei liver stage (PbLuc), transformed with Luciferase, at 10uM). Settings: tested at 10 uM.
Assay type: functional, HepG2
c1csc(N2CCN(c3ncnc4sccc34)CC2)n1 gave an INHIBITION of 38.5%.
CCn1nc(C(C)C)cc1C(=O)NCC1CCCN(c2ccccn2)C1 (stereo not drawn) showed an INHIBITION of 45%.
In the case of CC1(C(N)=O)CN(CC2CCC2)CCO1 (stereo not drawn), the INHIBITION is reported as -1.75%.
With c1ccc(N2CCC(NCCc3ccc(-n4cccn4)cc3)CC2)nc1 the INHIBITION was -15.3%.
With CN(Cc1cccc(C#N)c1)c1ncc(C(N)=O)cc1Cl the INHIBITION was 66.3%.
With CCN(Cc1cc(F)ccc1Cl)C1CCS(=O)(=O)C1 (stereo not drawn) the INHIBITION was 12.1%.
CCCN1CCC(NCc2cccc(CN3CCOC(C)C3)c2)CC1 (stereo not drawn) was tested, and the INHIBITION was 21.1%.
Cc1c(CN2CCCC(C(=O)c3ccc(C(C)(C)C)cc3)C2)cnn1C (stereo not drawn) gave an INHIBITION of 89.4%.
Work on CCc1nnc2n1CCN(C(=O)C(C)Oc1cccc(C#N)c1)C2 (stereo not drawn) yielded an INHIBITION of -15%.
Compound COc1cc(C(=O)N2CCCS2(=O)=O)ccc1OC(C)C has an INHIBITION of 66.7%.
For CC(NC(=O)N(C)Cc1ccncc1)c1nncn1C (stereo not drawn), the INHIBITION was 13.7%.
For CC(C(=O)Nc1cccc(N2CCCCC2)c1)n1cncn1 (stereo not drawn), the INHIBITION was 70.7%.
With Cc1cc(-c2cccc(C(=O)O)c2)nc(C2CCN(C(C)C)CC2)n1 the INHIBITION was 56%.
Work on Cc1cnc2c(S(=O)(=O)NCC3CCOC3)cccc2c1 (stereo not drawn) yielded an INHIBITION of 3.15%.
Work on Cc1ccc(S(=O)(=O)NC[C@H]2OC[C@@H](NCc3ccccn3)[C@@H]2O)cc1 yielded an INHIBITION of 38.9%.
With CN(Cc1ccc([S+](C)[O-])cc1)c1ccc(Cl)cn1 (stereo not drawn) the INHIBITION was 33%.
For CCc1nnc(CN(C)CC2CCCCC2)o1, the INHIBITION was 61.1%.
In the case of CC(C)NC(=O)C1CN(Cc2ccc(F)cc2)CC12CCOCC2 (stereo not drawn), the INHIBITION is reported as -15.7%.
Cc1nc(C)c2c(n1)CCN(Cc1nccn1C)CC2 gave an INHIBITION of 45.7%.
Compound Cc1nn(C)c2c(NCc3cccnc3)nc(C(C)C)nc12 has an INHIBITION of -34%.
With CC(C)NC(=O)N1CCc2ncnc(-c3ccncc3)c2CC1 the INHIBITION was -7.24%.
Compound CNc1cncc(C2CCCN2Cc2cccc(C)n2)n1 (stereo not drawn) has an INHIBITION of 45.6%.
O=C(CN1CCCC1)N1CCCC(CNS(=O)(=O)Cc2ccccc2)C1 (stereo not drawn) was tested, and the INHIBITION was 51.3%.
With CC(=O)c1cc(CN2C[C@@H]3CC[C@H]2CN(S(=O)(=O)N(C)C)C3)cs1 the INHIBITION was 80.1%.
In the case of c1ccc(-c2cc(CNCCCC3CCOC3)c3nnnn3c2)cc1 (stereo not drawn), the INHIBITION is reported as 74.9%.
Work on Cc1ccc(SC2CCCC2)c(C(=O)NCCc2n[nH]c(=O)[nH]2)c1 yielded an INHIBITION of 49.9%.
In the case of COCCCC(=O)Nc1cc(Cl)c(Cl)cn1, the INHIBITION is reported as 79.8%.
CS(=O)(=O)N1CCC(Nc2ccc(C#N)c(C(F)(F)F)c2)CC1 gave an INHIBITION of -11.7%.
Compound COc1ccc(C(=O)Nc2c(C)nn(C(C)C)c2C)cc1 has an INHIBITION of 10%.
Work on CCc1nnc(CN(CC)C(=O)C2CCC(=O)N(C3CCCC3)C2)o1 (stereo not drawn) yielded an INHIBITION of 15.3%.
Compound Cc1nc(C)n(CC2CCCN2CC(=O)Nc2c(C)n[nH]c2C)n1 (stereo not drawn) has an INHIBITION of 29.305%.
CN(Cc1ccccc1)C1(C(=O)O)Cc2ccccc2C1 gave an INHIBITION of 26.1%.
Work on Cc1cnc(-c2nc(NC3CC3)ncc2-c2onc(C)c2C)cn1 yielded an INHIBITION of 0.301%.
CCn1cc(NS(=O)(=O)c2ccc(Br)s2)c(C(N)=O)n1 showed an INHIBITION of 61.6%.
COCC1c2c(cnn2CC2CC2)CCN1Cc1ccc(C)o1 (stereo not drawn) was tested, and the INHIBITION was -52.7%.
For O=C(C1=CCCC1)N1CCO[C@H]2[C@@H](Oc3ccccn3)CC[C@@H]21, the INHIBITION was 30.1%.
CCn1ncc(S(=O)(=O)NC(C)c2cc(OC)ccc2OC)c1C (stereo not drawn) gave an INHIBITION of 32.3%.
With CNc1cc(C)nc(C2CCN(CCO)CC2)n1 the INHIBITION was -2.09%.
Cc1noc(C)c1CN1C[C@H](OCc2ccncc2)[C@H]2OCCC[C@H]21 was tested, and the INHIBITION was -10.3%.
Work on COCCCN(Cc1ccccn1)S(=O)(=O)Cc1ccccc1 yielded an INHIBITION of 46.1%.
With CC1CN(C(=O)CN(Cc2ccccc2)C2CC2)CCO1 (stereo not drawn) the INHIBITION was 15.6%.
With Cc1noc(C(C)N2CCN(CCc3ccncc3)CC2)n1 (stereo not drawn) the INHIBITION was -11.9%.
Compound C[C@@H]1CN(C2CCCCC2)CC[C@@]1(O)C1CCOCC1 has an INHIBITION of 57.7%.
In the case of Cc1cc(Cl)ccc1-n1ncc(C(=O)NCC2COC(C)(C)O2)c1N (stereo not drawn), the INHIBITION is reported as -15.2%.
For NC(=O)CS(=O)(=O)Cc1csc(-c2ccccc2)n1, the INHIBITION was 46.6%.
For CCCSc1ncc(-c2nccn2CCO)cn1, the INHIBITION was 35.1%.
CC(=O)N1CCN(Cc2ccsc2)CC2(CC(=O)N(C)C2)C1 (stereo not drawn) was tested, and the INHIBITION was 16.1%.
With CN1CCC/C1=N\S(=O)(=O)c1ccc(NC(=O)c2ccc(F)cc2)cc1 the INHIBITION was 41.4%.
Cc1ccc(-c2ncc(C(=O)NCCNC(=O)C(C)C)s2)c(C)c1 showed an INHIBITION of -10.9%.
In the case of CNc1cc(C)nc(NC2CCCN(C3Cc4ccccc4C3)C2)n1 (stereo not drawn), the INHIBITION is reported as 79.4%.
COc1ccc(Cl)cc1CCNC(=O)NCc1ccncc1 gave an INHIBITION of -23.5%.
Work on COCCNC(=O)C[C@@H]1COC[C@H]2CN(Cc3cccnc3)C[C@@H]12 yielded an INHIBITION of 40.5%.
CCc1nnc2n1CCN(C(=O)CN(C)Cc1ccccc1)C2 was tested, and the INHIBITION was 20.1%.
